Data taken from PubChem BioAssay (Tox21).
Values without a mark were called inactive. Activity calls are given as the source filed them. Calls follow the shape of the dose curve; as a rule, active = well fitted curve in the direction sought with a large enough effect in the repeat runs; inconclusive = weak or mixed curves; inactive = flat fitted curve, though single readings scatter.

Assay: qHTS assay to test for compound auto fluorescence at 590 nm (red) in HepG2 cell free culture (AID 720684)
Conditions: cell-free medium autofluorescence, red 540/590 nm; series mostly up to 91.3 µM
Source text: U.S. Tox21 Program National Center for Advancing Translational Sciences [NCATS] NIH Chemical Genomics Center [NCGC] U.S. Environmental Protection Agency [EPA] National Institutes of Environmental Health Sciences [NIEHS] National Toxicology Program [NTP] U.S. Food and Drug Administration [FDA] Tox21 Assay Overview: Compound auto fluorescence often interferes with screening of the compound library against various biological targets and signaling pathways. Some of these compounds may have fluorophoric properties. Such properties may interfere with the assay outputs resulting in false positives and/or negatives. To decrease such complications and ensure the compound activities are relevant in terms of biological response, the Tox21 10K compound library was screened for auto fluorescence. From the fluorophores used as reporter signals in our screening assays, the auto fluorescence equivalencies of compounds against three fluorophores have been evaluated: Triamterene, Fluorescein and Rose Bengal sodium for blue, green and red fluorescence, respectively. The fluorescence intensities were measured using Excitation/Emission wavelengths at 405/460nm, 485/535nm and 540/590nm for blue, green and red labels, respectively. This assay includes the red fluorescence data.
Tox21 Assay Protocol Summary: 5 uL of culture medium (MEM containing 10% FBS) per well was dispensed into black wall/clear bottom 1536-well plates using a Multidrop Combi Dispenser (ThermoFisher Scientific, Waltham, MA). After 23 nL compound or DMSO vehicle was transferred into assay plate by a pintool work station (Kalypsys, San Diego, CA), fluorescence intensities in the assay plates were measured by an Envision (PerkinElmer, Shelton, CT) plate reader using three labels for measuring blue, green and red fluorescence at […] 460, 535 and 590nm respectively.
% is scaled to controls: 0 for no effect and ±100 for the full control effect.

Row | Compound | outcome | fluorescence, % of Rose Bengal
1 | Nc1ccc(Cl)cc1[N+](=O)[O-] | inactive | –
2 | Cc1ccccc1N1C(=O)c2cc(S(N)(=O)=O)c(Cl)cc2NC1C (stereo not given) | inactive | –
3 | O=C(CCCN1CCC(O)(c2ccc(Br)cc2)CC1)c1ccc(F)cc1 | – | -0.294% [at 18.6 µM]
4 | OCC1CC=CCC1 (stereo not given) | inactive | –
5 | CCCCCCCCCCCC(=O)[O][Sn]([CH2]CCC)([CH2]CCC)[O]C(=O)CCCCCCCCCCC | inactive | –
6 | C[C@]12CCC(=O)C=C1C=C[C@@H]1[C@@H]2CC[C@@]2(C)[C@H]1CC[C@@]21CCC(=O)O1 | inactive | –
7 | CCCCCCCCCCOS(=O)(=O)O | inactive | –
8 | CO[Si](C)(OC)OC | inactive | –
9 | C[Si]1(C)O[Si](C)(C)O[Si](C)(C)O1 | inactive | –
10 | CC(Cl)C(Cl)Cl (stereo not given) | inactive | –
11 | CCC(C(=O)OCCOCCN(CC)CC)c1ccccc1 (stereo not given) | inactive | –
12 | c1ccc(COCc2ccccc2)cc1 | inactive | –
13 | CCCOC(=O)c1ccc(C(=O)OCCC)nc1 | inactive | –
14 | CCCCC(CC)CNCC(CC)CCCC (stereo not given) | inactive | –
15 | CN(C)CCOC1=Cc2ccccc2Sc2ccc(Cl)cc21 | inactive | –
16 | CSc1ccc(Oc2ccc(S(N)(=O)=O)cc2CN(C)C)cc1C | inactive | –
17 | CO/N=C1\CN(c2nc3c(cc2F)c(=O)c(C(=O)O)cn3C2CC2)CC1CN (stereo not given) | inactive | –
18 | CC1CN(c2cc3c(cc2F)c(=O)c(C(=O)O)cn3-c2ccc(F)cc2F)CCN1 (stereo not given) | inactive | –
19 | CCCOc1ccc(S(=O)(=O)N2CCN(CC)CC2)cc1-c1nc2c(CC)n(Cc3ccccn3)nc2c(=O)[nH]1 | inactive | –
20 | COc1cc2c(cc1OC)-c1cc(=Nc3c(C)cc(C)cc3C)n(C)c(=O)n1CC2 | inactive | –

Row | Compound | outcome | fluorescence, % of Rose Bengal
21 | CNCCCC1c2ccccc2C=Cc2ccccc21 | – | 0.549% [at 18.6 µM]
22 | O=C(C(=O)c1ccccc1)c1ccccc1 | inactive | –
23 | COCCOC(=O)C1=C(C)NC(C)=C(C(=O)OC/C=C/c2ccccc2)C1c1cccc([N+](=O)[O-])c1 (stereo not given) | inactive | –
24 | CCOC(=O)c1ccccc1OC | inactive | –
25 | O=C(O)c1ccc(CO)o1 | inactive | –
26 | CCCCC(=O)O[C@]1(C(=O)CO)CC[C@H]2[C@@H]3CCC4=CC(=O)CC[C@]4(C)[C@H]3[C@@H](O)C[C@@]21C | inactive | –
27 | CCOC(=O)OCC | inactive | –
28 | CCCCCCCCCCCC[N+](C)(C)CC(=O)[O-] | inactive | –
29 | O=C(CCCCCCC(=O)Nc1ccccc1)NO | inactive | –
30 | Cc1nccn1-c1ccc(Sc2cccc(C3(C(N)=O)CCOCC3)c2)cc1 | inactive | –
31 | CC1(C)O[C@@H]2C[C@H]3[C@@H]4CCC5=CC(=O)C=C[C@]5(C)[C@H]4[C@@H](O)C[C@]3(C)[C@]2(C(=O)CO)O1 | inactive | –
32 | COCc1c(C(C)C)nc(C(C)C)c(/C=C/[C@@H](O)C[C@@H](O)CC(=O)O)c1-c1ccc(F)cc1 | inactive | –
33 | CC(C)OCC1CO1 (stereo not given) | inactive | –
34 | CC1CC(=O)NN=C1c1ccc(NCC(C)(C)NCC(O)COc2cc(Cl)ccc2C#N)cc1 (stereo not given) | inactive | –
35 | CCC1(C)CC(=O)NC1=O (stereo not given) | inactive | –
36 | CCN(Cc1cccc(S(=O)(=O)O)c1)c1ccc(C(=C2C=CC(=[N+](CC)Cc3cccc(S(=O)(=O)[O-])c3)C=C2)c2ccccc2)cc1 | inactive | –
37 | C[C@@H]1C[C@H]2[C@@H]3CCC4=CC(=O)C=C[C@]4(C)[C@@]3(F)[C@@H](O)C[C@]2(C)[C@H]1C(=O)CO | inactive | –
38 | CC(=O)Nc1ccc(N)cc1 | inactive | –
39 | CCn1nc(C)c2c1C(=O)NCC(c1ccc(O)cc1)=N2 | inactive | –
40 | Cc1cc(O)c(C(C)C)cc1Cl | inactive | –
